# Laboratory results published in PubChem BioAssay AID624305 (National Center for Advancing Translational Sciences (NCATS), 2012).
# Records with an inconclusive call do not appear. Unmarked numbers belong to inactive results. The source made the active and inactive calls. Calls follow the shape of the dose curve; as a rule, active = well fitted activation curve with a large enough effect; inconclusive = small, poorly fitted or top-dose-only effect; inactive = no such curve, though single readings can be large or run the other way.
# Assay: qHTS assay for re-activators of p53 using a Luc reporter: Hit Validation; also: nearly all actives have a fitted effect of over 75% in size; as to activation: 0% is about no effect
# Conditions: p53-responsive luciferase reporter cells, luminescence, H1299 line expressing heat-sensitive Ala138Val p53; series mostly up to 46.1 µM
# Procedure, shortened: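 H1299 (p53-null) cells stably carrying p53-A138V and a BP100-luciferase reporter, 1000 cells/well, treated 24 h at 37 deg C. Compounds at several concentrations, 1:5 dilution; nocodazole control; luminescence read after 10 min with detection reagent.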
# Potency is read from the fitted curve at half-maximal effect.
SMILES,Potency,activation
COc1ccc(N(C(=O)Nc2ccc(Cl)cc2)C2=NCCC2)cc1,inactive,–
CC1Cc2ccccc2N1C(=O)COC(=O)C1(c2ccccc2F)CCCC1 (stereo not drawn),inactive,–
COc1cc(C(=O)NCC(=O)Nc2c(C)cccc2C)ccc1OCc1ccccc1,inactive,–
Cc1ccc(-c2cc(-c3ccccc3Cl)[nH]n2)c(O)c1,14.6 µM (active),–
NC(N)=Nc1nc(C2COc3ccccc3O2)cs1 (stereo not drawn),4.11 µM (active),–
O=C(Cn1cc(SCc2ccc(F)cc2)c2ccccc21)N1CCOCC1,inactive,–
O=C1CCCC(O)=C1N=Nc1c(Cl)cc(Cl)cc1Cl,inactive,–
CCCCNC(=S)N(Cc1c(C)noc1C)c1ccccc1,inactive,–
c1ccc(COc2ccc(OCCOCCn3cncn3)cc2)cc1,2.91 µM (active),–
COC(=O)CSc1nc2cc(OC)ccc2cc1C#N,9.2 µM (active),–
CCOC(=O)N(Cc1ccccc1)C(C(=O)O)C(C(=O)O)N(Cc1ccccc1)C(=O)OCC (stereo not drawn),inactive,–
O=C(COC(=O)C12CC3CC(CC(O)(C3)C1)C2)Nc1ccc(Br)cc1F,14.6 µM (active),–
COc1ccc(/C=N/Nc2nncc3ccccc23)cc1,0.0731 µM (active),–
O=C(CNS(=O)(=O)c1cccc(Cl)c1)Nc1ccc(-c2nc3ccccc3s2)cc1,16.4 µM (active),–
Cc1cc2nc(-c3ccc(SCC(=O)Nc4ccc(S(=O)(=O)NC5CC5)cc4)nc3)[nH]c2cc1C,2.31 µM (active),–
CCCCn1c(SCC(=O)N2CCCC2=O)nc2cc(S(N)(=O)=O)ccc21,inactive,–
O=C(NNC(=O)c1cccnc1SCc1cccc([N+](=O)[O-])c1)c1ccccn1,inactive,–
C/C(=N\OCC(=O)NC12CC3CC(CC(C3)C1)C2)c1cc2ccccc2o1,inactive,–
O=C(NC(=S)Nc1ccccc1Br)C1CCCCC1,20.6 µM (active),–

SMILES,Potency,activation
O=c1[nH]c(N/N=C/c2ccc(O)cc2)nc2ccccc12,4.61 µM (active),–
CC(C)(C)c1cc(-n2ccnc2)n2ncc(-c3ccc(Cl)cc3)c2n1,inactive,–
COc1ccc(C2/C(=C(/O)c3ccc(C)cc3)C(=O)C(=O)N2CCCN2CCOCC2)cc1 (stereo not drawn),inactive,–
C/C(=N\NC(=O)c1cc(C)nc2ccccc12)c1ccccn1,16.4 µM (active),–
CC(=O)c1ccc(N2Cc3ccccc3C2=NC(=O)c2cccs2)cc1,inactive,–
CC(=O)OCC(=O)Nc1ccc(N=Nc2ccccc2)cc1,0.651 µM (active),–
COc1cccc(C(=O)c2sc(NC(C)C)nc2N)c1,–,25.6% [at 9.22 µM]
Cc1ccc2nc(NC(=O)c3ccc(Cl)s3)sc2c1,0.731 µM (active),–
COc1ccc(/C(C)=N/Nc2nccnc2Cl)cc1,16.4 µM (active),–
Cc1ccc(C(=O)Nc2nnc(SCC(=O)N3CCCc4ccccc43)s2)cc1,inactive,–
O=C(N/N=C\c1cccc(Cl)c1)c1n[nH]c2c1CCCC2,4.11 µM (active),–
CCOCCCNc1nc2c([nH]1)c(=O)n(C)c(=O)n2C,inactive,–
Cc1cc(C(=O)COC(=O)c2ccc(O)cc2)c(C)n1CC(F)(F)F,20.6 µM (active),–
COc1ccc(-c2nsc3c(N4CCCC4)ncnc23)cc1,0.092 µM (active),–
O=C(c1ccc(N2CCN(S(=O)(=O)c3ccccc3)CC2)c([N+](=O)[O-])c1)N1CCOCC1,inactive,–
CC(=O)N1CCC(C(=O)Nc2ccc(S(=O)(=O)NCCc3ccccc3)cc2)CC1,inactive,–
Cc1cc(C)nc(CC(N)=O)n1,inactive,–
O=C(NC12CC3CC(CC(C3)C1)C2)c1ccc(-c2cccc(Cl)c2)o1,23.1 µM (active),–
O=C(c1ccccc1)n1c(=S)nc2ccccn21,0.164 µM (active),–
